PV pol inh: poliovirus RdRp elongation inhibitors, primary screen, biochemical, fluorescence polarization, total intensity. poliovirus polymerase elongation; active compounds read low. % elongation, % (compound at 16.7 µg/mL). hit rate 0.66% among 150,000. AID 588519, 2011; in the data active means % elongation below about 90%
AID504770: growth inhibition of E. coli YBA685, primary screen, V. cholerae RctB inhibitors | E. coli YBA685 rctB-dependent plasmid, OD600 growth, 3 h; active compounds read low | z-score (no concentration beside the values) | hit rate 0.27% among 130,000; in the data active means z-score below about -2, passing the limit was not always enough
Mtb MenB inh: M. tuberculosis MenB inhibitors, primary screen, biochemical, absorbance; 1,4-dihydroxy-2-naphthoyl-CoA synthase (Mycobacterium tuberculosis (strain ATCC 25618 / …; MenB enzyme assay, absorbance read-out; inhibition, % (test concentration not listed); hit rate 0.43% among 100,000; in the data active means inhibition above about 21%, passing the limit was not always enough
MbtI inh: MbtI salicylate synthase inhibitors, primary screen, biochemical, fluorescence intensity; P9WFX0; AID 493033, 2011; hit rate 0.89% among 100,000; inhibition, % (concentration not given with the values); purified MbtI enzyme, fluorescence intensity read-out; in the data active means inhibition mostly above about 56%, no sharp cut-off; inactive means mostly below about 77%
Target sequence (P9WFX0 whole entry, looked up): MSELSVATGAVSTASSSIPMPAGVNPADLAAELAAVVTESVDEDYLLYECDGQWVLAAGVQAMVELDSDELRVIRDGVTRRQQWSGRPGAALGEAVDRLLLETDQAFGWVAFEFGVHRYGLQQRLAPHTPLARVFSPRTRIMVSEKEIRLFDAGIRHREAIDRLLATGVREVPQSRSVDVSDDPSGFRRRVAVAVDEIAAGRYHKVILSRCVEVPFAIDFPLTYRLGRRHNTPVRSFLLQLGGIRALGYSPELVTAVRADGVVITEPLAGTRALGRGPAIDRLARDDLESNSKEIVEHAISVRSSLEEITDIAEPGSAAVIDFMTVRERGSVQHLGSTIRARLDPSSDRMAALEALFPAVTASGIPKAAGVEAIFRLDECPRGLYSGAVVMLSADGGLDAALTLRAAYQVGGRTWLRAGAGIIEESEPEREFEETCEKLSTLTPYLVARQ
Of the large screens only hits and unclear results are named; the others gave an inactive call. Only some compounds are listed: those with a hit (about 1.4% of all), similar ones and a draw of the others.

CCS(=O)(=O)c1ccc2oc(=O)c(/C=C(\O)c3oc(C)nc3C)nc2c1	none
COc1ccc(C(=O)Nc2n[nH]c(C(F)(F)F)n2)cc1	none (no result: Mtb MenB inh)
COc1ccc(SS(=O)(=O)c2ccc(OC)c(NC(C)=O)c2)cc1NC(C)=O	MbtI inh 91
CC(=O)N1c2ccccc2CC1C(=O)N1CCN(c2ccc(Cl)cc2)CC1 (stereo not drawn)	none
COc1ccc(C(=S)N2CCC(C)CC2)cc1	MbtI inh 72.1
O=C1C=C2N(c3ccccc3)CCOC2(O)c2ccccc21 (stereo not drawn)	PV pol inh 37 (no result: MbtI inh)
O=c1c2ccccc2n2c(=O)[nH]nc2n1Cc1ccc(F)cc1	none
Cc1ccc(C(=O)N/C(=C/c2ccccc2)C(=O)NCc2ccco2)cc1	Mtb MenB inh 46
Cc1cc(C)cc(C(=O)OCC(=O)c2cc(C)n(C)c2C)c1	none
CCN1CCN(c2ncc3c(n2)CCN(Cc2cc(F)cc(F)c2)C3)CC1	PV pol inh 86 (no result: AID504770, Mtb MenB inh, MbtI inh)
Cc1ccc2nc(SCC(=O)N3CCCCC3)c(C#N)cc2c1	Mtb MenB inh 41
Cc1ccc(-n2c(C)nc3c(cnn3-c3ccccc3)c2=O)cc1	PV pol inh 82 (no result: AID504770, Mtb MenB inh, MbtI inh)
CC1CCCCN1C(=O)c1ccccc1NS(=O)(=O)c1ccc(F)cc1 (stereo not drawn)	Mtb MenB inh 41
C1CNC(C23CC4CC(CC(C4)C2)C3)=N1	none
COc1c(N2CCNC(C)C2)c(F)cc2c(=O)c(C(=O)O)cn(C3CC3)c12 (stereo not drawn)	AID504770 -3.5
Cc1cc(C)nc(SCC(=O)OCN2C(=O)c3ccccc3C2=O)n1	none
CCn1c(N)c(C(=O)NCC2CCCO2)sc1=S (stereo not drawn)	MbtI inh 81.8
Cc1nn(-c2ccccc2)c(Cl)c1/C=C/C(=O)O	none
C=CCn1c(COc2ccccc2)n[nH]c1=S	none (no result: MbtI inh)
Cc1ccc(S(=O)(=O)N(CCO)Cc2cc3cc(C)c(C)cc3[nH]c2=O)cc1	none
CCO/C=C1/C(=O)N(c2ccc(Cl)cn2)C(=O)c2ccccc21	PV pol inh 85
COc1ccccc1NC(=O)CSc1nnc(N)s1	PV pol inh 83 (no result: AID504770, Mtb MenB inh, MbtI inh)
CCc1noc(C)c1C(=O)N1CCc2ccccc21	none
CCN(CCC#N)c1ccc(/C=C(\C#N)C(=O)NC(C)C)c(C)c1	none
CCCCn1c(O)c(N=NC(=O)c2ccccc2)c2ccccc21	none
O=C1Nc2ccccc2/C1=N\N1C(=O)/C(=C/c2ccccc2)N=C1c1ccccc1	PV pol inh 88 (no result: MbtI inh)
FC(F)(F)c1cccc(Nc2nc3nonc3nc2Nc2ccc(Cl)cc2)c1	none (no result: AID504770, Mtb MenB inh, MbtI inh)
CCOC(=O)c1c(-c2ccc(C)cc2)csc1NC(=O)c1cc(-c2ccc(OC)cc2)on1	none (no result: AID504770, Mtb MenB inh, MbtI inh)
O=C(NC1CCS(=O)(=O)C1)Sc1ccccc1 (stereo not drawn)	MbtI inh 52
O=C(CC(NCCN1CCOCC1)C(=O)O)Nc1ccc2ccccc2c1 (stereo not drawn)	none
NS(=O)(=O)c1ccc(NC(=O)CS)cc1	MbtI inh 76
Cc1ccc(NC(=O)/C(C#N)=C/c2cn(CC(=O)NCc3ccco3)c3ccccc23)cc1Cl	none
COC(=O)C(C)N1C(=O)S/C(=C/c2ccc(N3CCCCCC3)o2)C1=O (stereo not drawn)	MbtI inh 53.2
O=C(NCC(=O)N1CCN(S(=O)(=O)/C=C/c2ccccc2)CC1)c1ccc(Br)o1	none
CN(C)c1nc(N)c(C#N)c(CC#N)c1C#N	PV pol inh 80
N/C(=N\C(=S)Nc1ccccc1)N1CCOCC1	none
O=C(Nc1cccc(OC(=O)c2ccco2)c1)c1ccccc1	none
O=c1/c(=C/c2ccc(Br)cc2)sc2nncn12	Mtb MenB inh 33
O=c1oc2c(o1)=C(c1ccccc1)S(=O)(=O)C=2c1ccccc1	MbtI inh 58
Nc1cccc2c1C(=O)N(C(=O)c1ccc3c(c1)S(=O)(=O)N=C1CCCCCN13)C2=O	PV pol inh 58
Cc1ccc(C(=O)CC(NCCN2CCOCC2)C(=O)O)cc1 (stereo not drawn)	Mtb MenB inh 32.9 (no result: MbtI inh)
Cc1ccc2nc(NC(=O)c3ccccc3C)sc2c1	none (no result: PV pol inh, Mtb MenB inh, MbtI inh)
CCOC(=O)c1c(-c2ccc(C)cc2)csc1NC(=O)c1cc(=O)c2cc(C)ccc2o1	PV pol inh 61.0 (no result: AID504770, Mtb MenB inh, MbtI inh)
C=CCN(CC=C)C(=O)C(C)Oc1ccc(Cl)cc1Cl (stereo not drawn)	none
Cc1n[nH]c(=O)nc1NCC1CCCO1 (stereo not drawn)	none (no result: PV pol inh, Mtb MenB inh, MbtI inh)
COCCNC(=O)CCC(=O)NNc1nc2ccccc2c2nc(C)nn12	PV pol inh 30.0 (no result: AID504770, Mtb MenB inh, MbtI inh)
CC(C)NS(=O)(=O)c1ccc(NC(=O)C(C)OC(=O)c2ccc(CO)cc2)cc1 (stereo not drawn)	none
CC1=C(C)C(=O)C(NCC2CCCO2)=CC1=O (stereo not drawn)	PV pol inh 70
CNC(=S)NCCN1C(=O)S/C(=C\c2cccnc2)C1=O	AID504770 -3.05
COc1ccc(CNCc2cccc(OC)c2)cc1	PV pol inh 89.0
C[N+]1(C)CCOC12CCCCC2	Mtb MenB inh 45
O=C(CSCCOc1ccccc1)N1CCCC1	none
O=C(CC(Sc1ccc(Br)cc1)C(=O)O)c1ccc(Cl)cc1 (stereo not drawn)	PV pol inh 85 (no result: MbtI inh)
NC(=O)C(c1ccccc1)c1ncc(C(F)(F)F)cc1Cl (stereo not drawn)	AID504770 -2.7 (no result: PV pol inh, Mtb MenB inh, MbtI inh)
CC1CCN(S(=O)(=O)c2ccc(S(=O)(=O)N3CCCN(Cc4ccccc4)C3)cc2)CC1	Mtb MenB inh 35.8
CCOc1ccc(Nc2c(S(=O)(=O)c3ccccc3)cnc3ccc(OCC)cc23)cc1	none
Cc1cc(NC(=O)c2sc(Nc3ccccc3F)nc2N)no1	none (no result: PV pol inh, Mtb MenB inh, MbtI inh)
COC(=O)Cn1cnc2c(cnn2-c2ccccc2)c1=O	none (no result: PV pol inh, Mtb MenB inh, MbtI inh)
COC(=O)C1(c2ccccc2)NC(c2ccccc2C)C2C(=O)N(C)C(=O)C21 (stereo not drawn)	none
NC(=O)COC(=O)c1n[nH]c2ccccc12	AID504770 -3.5
CCOC(=O)N1CCN(C(=O)c2ccccc2NC(=O)c2cccc(C)c2)CC1	none
O=C(CCn1c(=O)oc2ccccc21)Sc1ccc(Cl)cc1Cl	PV pol inh 87, MbtI inh 70
OCCN/N=C/c1cccc(OC(F)F)c1	none
CCO/C=C1/C(=O)NC(=O)c2ccccc21	none

Assay outcomes deposited in PubChem BioAssay by ICCB-Longwood Screening Facility, Harvard Medical School.
